This excerpt belongs to a sample that is enriched for hits.
Methyltransferases = Primary Screen for Target Class Profiling of Small Molecule Inhibitors of Methyltransferases; purified enzyme, MTase-Glo SAH luminescence; active compounds read low; calls only at 40 µM; 3.9% of 25,000 active; AID 1745853, 2022; call rule not given here
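Each enzyme was assayed with SAM and its substrate. SAH formation detected by MTase-Glo luminescence; single-point 40 uM screen[…].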
MTase-Glo ctr = inhibits MTase-Glo coupling enzymes without methyltransferase. shares compounds with Methyltransferases. MTase-Glo coupled enzymes, SAH conversion luminescence, no MTase. Potency, µM (titrated, usually from 57.3 µM), inactives show at the top dose activity change, negative = inhibition, hits mostly inhibitors. 6% of 180 active. AID 1745851; active = well fitted inhibition curve with a large enough effect; inconclusive = small, poorly fitted or top-dose-only effect; also: potency is read from the fitted curve at half-maximal effect
The depositor's hits bear a star; i = inactive; ? = inconclusive; + = active, no number; [ ] = remark or other dose. % is scaled to controls: 0 for no effect and ±100 for the full control effect.

SMILES | Methyltransferases | others
CCOc1ccc(-c2ccnc(NC[C@@H]3CCCO3)n2)cc1C(=O)O | i
CC1CCCC(C)N1CCNC(=O)CCCc1nnc2n3nc(-c4ccccc4)nc3c3ccccc3n12 (stereo not drawn) | i
CCCn1c(=O)c2ccc(C(=O)NC3CCCC3)cc2n2c(=O)n(CC(=O)c3ccc(OC)cc3)nc12 | i
c1ccc(Nc2cc3c(cn2)NCCN(Cc2cccs2)C3)cc1 | i
CCN(CCc1nc2ccc(C)cc2[nH]1)C(=O)c1ccccc1C1CCNC1 (stereo not drawn) | + | MTase-Glo ctr=2%
O=C(NCCc1ccccc1)c1ccc2c(=O)nc3c(-c4ccc(Cl)cc4)n[nH]n3c2c1 | i
CCOc1ccccc1CN1C(=O)CSc2c(c3ccccc3n2C)C1C(=O)NCc1ccccc1 (stereo not drawn) | i
CCN(CC)c1nc2c(-c3ccc(Cl)cc3)nnn2c2ccccc12 | i
O=C(c1ccc(Cl)cc1)N1CC2(CCN(CC3CC3)CC2)Cc2ccccc21 | + | MTase-Glo ctr=-1%
CC1(C(=O)NC2CCCCCC2)Cn2c(cc3occc32)C(=O)N1CCCc1ccccc1 (stereo not drawn) | i
CCN(CC)c1ccc(N2C(=O)c3ccc(-c4ccco4)n3CC2(C)C(=O)NCc2ccccc2)c(C)c1 (stereo not drawn) | i
COc1ccc(CN2C[C@@H](CO)[C@H](c3ccncc3)C2)c(OC)c1 | + | MTase-Glo ctr=4%
c1ccc(CN2CCNc3cnc(Nc4ccc(N5CCOCC5)cc4)cc3C2)cc1 | + | MTase-Glo ctr=3%[85.7 µM]
COc1ccc(-c2cc3n(n2)CC(C)(C(=O)NCc2ccccc2OC)N(Cc2ccc(Cl)cc2)C3=O)cc1 (stereo not drawn) | i
CCCOc1ccc(CN2C(=O)c3cc(C(C)C)nn3CC2(C)C(=O)NC2CCCCCC2)cc1 (stereo not drawn) | i
C=C1C(=O)O[C@@H]2[C@H]3C(C)=CC(=O)C3=C(C)CC[C@@H]12 | i
COCCNC(=O)CCc1nnc2n(CCc3ccccc3)c(=O)c3ccccc3n12 | i
CCNC(=O)N1C[C@@H](F)[C@@H](OCc2nc3ccc(F)cc3[nH]2)C1 | i
O=c1[nH]c2ccc(S(=O)(=O)N3CCN(Cc4ccc5c(c4)OCO5)CC3)cc2[nH]1 | i
COc1ccc(-c2nc(-c3ccc(S(=O)(=O)N4CCCCC4)cc3)no2)cc1OC | i
COc1ccc(NC(=O)C(C)(C)Oc2nn(CC3CC3)c3ccc(CN4CCCC4)cc23)cc1 | + | MTase-Glo ctr=5%
CC(C)NC(=O)c1ccc2c(=O)n(Cc3ccccc3)c3nn(CC(=O)NC4CCCC4)c(=O)n3c2c1 | i
COc1cccc(CNC(=O)c2cc3n(n2)CC(C)(C(=O)NC2CCCC2)N(C)C3=O)c1 (stereo not drawn) | i
CN(Cc1ccccc1)C1(C(=O)NC2CCC(O)CC2)Cc2ccccc2C1 (stereo not drawn) | + | MTase-Glo ctr=-24%
CN(C)C[C@H]1C[C@@H](CO)CN(C(=O)c2csc(Cc3ccccc3)n2)C1 | i
SMILES | Methyltransferases | others
COc1ccccc1CNC(=O)CCc1nnc2n(Cc3ccc(F)cc3)c(=O)c3ccccc3n12 | i
O=C(c1ccc(C2CCCNC2)cc1)N1CCN(c2ccncc2)CC1 (stereo not drawn) | + | MTase-Glo ctr=-3%
CCCn1c(=O)c2ccccc2n2c(SCC(=O)Nc3ccccc3C)nnc12 | i
CC1=C(C(=O)OC2OC(COC3OC(CO)C(O)C(O)C3O)C(O)C(O)C2O)C(C)(C)CCC1 (stereo not drawn) | i
CN(CC(=O)NC1CCCCC1)S(=O)(=O)c1ccc2[nH]c3c(c2c1)CCCC3 | i
C[C@@H]1O[C@@H](O[C@H]2[C@H](O[C@H]3[C@H](O[C@H]4CC[C@@]5(C)C(CC[C@]6(C)C5CC=C5[C@@H]7CC(C)(C)C[C@@H](O)[C@]7(C)CC[C@]56C)[C@@]4(C)CO)O[C@H](C(=O)O)[C@@H](O)[C@@H]3O)O[C@H](CO)[C@H](O)[C@@H]2O)[C@H](O)[C@H](O)[C@H]1O (stereo partly drawn) | i
COc1cc(O)c2c(c1Cl)CC(C)OC2=O (stereo not drawn) | i
COc1ccccc1CNC(=O)C1(C)Cn2c(cc3ccccc32)C(=O)N1Cc1ccccc1C (stereo not drawn) | i
CCCn1c(=O)c2ccccc2n2c(=O)n(CC(=O)c3cccc(OC)c3)nc12 | i
COc1ccc(-c2nnc3n2CCN([S+](=O)([O-])c2c(C)noc2C)C3)cc1 | i
CCc1ccccc1N1C(=O)c2cc(-c3ccc(OC)cc3)nn2CC1(C)C(=O)NCc1ccccc1 (stereo not drawn) | i
COc1ccc(OC)c(CN2C(=O)c3cc4ccccc4n3CC2(C)C(=O)NCCC(C)C)c1 (stereo not drawn) | i
CC1(C)CCCC2(C)C1C(O)C=C(CO)C2(O)CO (stereo not drawn) | i
COc1ccc(Cl)cc1NC(=O)c1ncn2c1C(=O)N(C1CC1)C(C)(C(=O)NCc1ccc(F)cc1)C2 (stereo not drawn) | i
O=c1c2ccccc2n2c(=O)n(Cc3c(F)cccc3Cl)nc2n1CCc1ccccc1 | i
COc1ccc(OC)c(Nc2nc3c(S(=O)(=O)c4ccc(F)cc4)nnn3c3ccccc23)c1 | i
COc1ccc2c(c1)C(CN1CCN(c3ccc4oc(C(=O)O)cc4c3Cl)CC1)=CC(C)(C)CO2 | + | MTase-Glo ctr=-6%
Cn1c(=O)c2ccc(C(=O)NC3CCCC3)cc2n2c(SCC(N)=O)nnc12 | i
O=C1CCN(Cc2cccc(F)c2)CCCCCCN1 | i
CCn1cc(CN2CCN(C(=O)c3cccs3)CC2)ccc1=O | + | MTase-Glo ctr=-3%
C=C1C(O)CC2C(C(=O)O)=COC(O[C@@H]3O[C@H](COC(=O)c4ccc(O)cc4)[C@@H](O)[C@H](O)[C@H]3O)C12 (stereo partly drawn) | i
CC1(C(=O)NC2CCCCCCC2)Cn2c(cc3occc32)C(=O)N1CCc1ccccc1 (stereo not drawn) | i
O=C1NC(Cc2c[nH]c3ccccc23)C(=O)NC1Cc1c[nH]c2ccccc12 (stereo not drawn) | i
CCCCN1C(=O)c2cc(C(=O)NCc3ccc(Cl)cc3)nn2CC1(C)C(=O)NC1CCCC1 (stereo not drawn) | i
COc1ccc(-c2cc3c(cn2)CN(CCc2ccccc2)CCN3)cc1OC | + | MTase-Glo ctr=?
Cc1cccc(NC(=O)Cn2c(=O)oc3cc(S(=O)(=O)N4CCCC4)ccc32)c1C | i
Cc1cc(C)cc(Nc2nc(C)cc3nn(CC(=O)Nc4cccc(Cl)c4)c(=O)n23)c1 | i
